High-throughput results (PubChem)
ARNT TACC3 PPI = disrupts binding between human ARNT and TACC3. AlphaScreen His-ARNT PAS-B/GST-TACC3 binding, luminescence; TACC3 fragment carries E629A point mutation. inhibition, % at 9.99 µM. 390,000 compounds, 0.66% hits;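 active means mean inhibition of replicates at least 50% and at least half of replicates each reaching 50%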;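 further: 0% = complete ARNT plus TACC3 wells and 100% = ARNT alone without TACC3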
SIRT5 inh = sirtuin-5 (human) deacylase inhibition; 330,000 compounds, 1.1% hits; inhibition, % at 15 µM; Q9NXA8; Purified SirT5, succinyl-peptide AMC, trypsin-coupled fluorescence; in the data active means inhibition above about 15%
Target sequence (Q9NXA8 whole entry, looked up): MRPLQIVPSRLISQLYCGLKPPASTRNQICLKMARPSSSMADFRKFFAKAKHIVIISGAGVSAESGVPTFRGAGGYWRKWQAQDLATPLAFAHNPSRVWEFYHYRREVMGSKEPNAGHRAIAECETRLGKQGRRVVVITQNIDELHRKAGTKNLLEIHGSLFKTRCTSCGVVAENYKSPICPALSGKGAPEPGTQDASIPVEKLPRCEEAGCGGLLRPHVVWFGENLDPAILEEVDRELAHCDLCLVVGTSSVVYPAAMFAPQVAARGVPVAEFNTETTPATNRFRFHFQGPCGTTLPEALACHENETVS
CASP6 VEID inh = inhibitors of human caspase-6 | P55212 | purified caspase-6, Z-VEID-R110 cleavage fluorescence | inhibition, % at 12.5 µM | 350,000 compounds, 0.53% hits;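 active means mean inhibition across replicates at least about 35%, with every replicate also reaching that limit, limit read from the data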;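 further: 0% = median of neutral control wells and 100% = no fluorescence left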
Target sequence (P55212 24-179 limits assumed): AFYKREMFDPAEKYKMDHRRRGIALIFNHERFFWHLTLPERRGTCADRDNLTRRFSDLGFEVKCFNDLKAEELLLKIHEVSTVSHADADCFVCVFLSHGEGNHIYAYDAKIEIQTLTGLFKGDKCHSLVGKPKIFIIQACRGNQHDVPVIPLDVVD
Target sequence (P55212 194-293 limits assumed): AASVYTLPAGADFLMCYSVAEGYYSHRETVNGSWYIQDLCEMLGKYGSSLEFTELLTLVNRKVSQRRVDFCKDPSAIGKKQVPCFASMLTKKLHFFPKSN
NSD2 inh = inhibitors of human histone methyltransferase NSD2; O96028; NSD2 peptide methylation, AlphaScreen, 120 min; inhibition, % at 12.5 µM; 310,000 compounds, 0.54% hits; AID 743445; in the data active means inhibition above about 50%
PfHsp90 yeast 2 = growth inhibition of yeast expressing Plasmodium Hsp90 | S. cerevisiae expressing PfHsp90, BacTiter-Glo ATP, 48 h; yeast lacking PDR1 and PDR3 efflux regulators | inhibition, % at 9.4 µM | 310,000 compounds, 0.32% hits | AID 504621;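 active means every replicate shows inhibition above about 80%, whatever the replicate mean, limit read from the data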;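 further: 0% = DMSO neutral controls and 100% = 20 µM radicicol positive controls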
* marks the source's active call; other numbers are inactive results; / = not tested or not shown; + = active, no number. This is a sample that favours compounds with a hit; in the whole collection about 2.1% have one here.

SMILES | ARNT TACC3 PPI | SIRT5 inh | CASP6 VEID inh | NSD2 inh | PfHsp90 yeast 2
Cc1ccc(S(=O)(=O)N2[C@@H](c3ccc(C(C)(C)C)cc3)C(C(=O)O)=CC[C@H]2c2ccc(Cl)cc2)cc1 | -4.5 | 16.2* | 25.7 | / | -51.8
C/C=C/c1ccc([C@H]2[C@@H](CO)N(C(=O)c3ccccc3)C23CN(C(C)=O)C3)cc1 | / | -4.3 | -0.2 | / | /
O=c1ccc(-c2ccc(S(=O)(=O)Nc3cccc([N+](=O)[O-])c3)s2)n[nH]1 | 3.5 | -8.4 | 36.5* | 4.6 | 21.7
CC(C)CC#Cc1ccc([C@@H]2[C@@H](CO)N3C(=O)CN(C(=O)c4ccccn4)C[C@H]23)cc1 | / | 33.1* | -1.3 | / | /
NC(=S)N/N=C/c1ccccc1OC(=O)/C=C/c1ccccc1 | 34.4* | -13.0 | -1.1 | 12.5 | -13.5
COC(=O)C[C@H]1CC[C@H]2[C@@H](COc3ccc(NC(=O)c4cc(F)cc(F)c4)cc3C(=O)N2C)O1 | -4.9 | / | / | / | /
O=C(C[C@H]1C[C@H]2c3cc(NC(=O)CC4CC4)ccc3O[C@H]2[C@@H](CO)O1)NCC(F)(F)F | -4.1 | 1.5 | -3.1 | / | /
CN(C)C(=O)C[C@@H]1CC[C@@H]2[C@@H](COc3ccc(NC(=O)C4CCC4)cc3C(=O)N2C)O1 | / | 1.6 | 2.4 | / | /
O=C(CCN1C(=O)/C(=C/c2ccco2)SC1=S)Nc1ccc(C(=O)O)c(O)c1 | 16.0 | 49.7* | 73.6* | 26.9 | -30.4
C[C@@H]1CN([C@H](C)CO)C(=O)c2cc(C#CC3CCCCC3)cnc2O[C@H]1CN(C)S(C)(=O)=O | -1.8 | 6.5 | 2.7 | / | /
C[C@H](CO)N1C[C@H](C)[C@H](CN(C)Cc2ccccc2F)Oc2cc(C#CC3CC3)ccc2S1(=O)=O | 5.7 | 43.4* | -1.1 | / | /
COc1ccc(O)c(/C=N/n2c(-c3ccco3)csc2=Nc2cccnc2)c1 | 61.9* | / | / | -2.8 | 1.0
COc1ccc(NC(=O)N(C)C[C@@H]2Oc3c(NC(=O)NC4CCCCC4)cccc3C(=O)N([C@H](C)CO)C[C@@H]2C)cc1 | 12.1 | 3.4 | -5.7 | / | /
CN(C)CC#Cc1ccc([C@H]2[C@H]3CN(C(=O)C4CC4)CCCCN3[C@H]2CO)cc1 | -5.4 | 0.6 | 1.4 | / | /
O=C(C[C@H]1C=C[C@@H](NC(=O)CN2CCOCC2)[C@H](CO)O1)NCCc1ccccc1 | / | 2.1 | -2.7 | / | /
C[C@@H]1CN([C@H](C)CO)C(=O)c2cccc(NC(=O)Nc3ccc(C(F)(F)F)cc3)c2O[C@H]1CN(C)S(=O)(=O)c1cccs1 | -0.2 | 16.6* | -1.3 | / | 25.9
COc1ccc(S(=O)(=O)N(C)C[C@@H]2Oc3cc(C#CC4CCCCC4)ccc3S(=O)(=O)N([C@H](C)CO)C[C@H]2C)cc1 | -16.0 | -0.1 | 1.8 | / | /
CCC(=O)N(C)C[C@@H]1Oc2ncc(-c3ccccc3F)cc2C(=O)N([C@@H](C)CO)C[C@@H]1C | 1.8 | -3.3 | -3.8 | / | /
O=C(COc1ccc(S(=O)(=O)NC2CCCCC2)cc1Cl)Nc1ccc2c(c1)OCO2 | 0.7 | / | / | 3.8 | -5.3
C[C@@H]1CN([C@@H](C)CO)C(=O)c2cc(NC(=O)Cc3ccccc3)ccc2O[C@H]1CN(C)S(=O)(=O)c1cn(C)cn1 | -3.1 | -8.5 | 0.5 | / | /
CN(/C=C/c1c([N+](=O)[O-])c(=O)n(C)c(=O)n1C)c1ccccc1 | + | 3.2 | 6.4 | -0.3 | 11.9
COc1cccc(-c2nnc(NC(=O)c3cccc(F)c3)o2)c1 | 15.6 | -6.0 | 0.2 | / | -37.2
C[C@H]1CN([C@@H](C)CO)S(=O)(=O)c2ccc(C#Cc3ccccc3F)cc2O[C@@H]1CN(C)C(=O)Cc1ccccc1 | -6.5 | 0.9 | -1.6 | / | /
S=c1[nH]nc(-c2ccccn2)n1/N=C/c1c(Cl)cccc1Cl | 79.3* | -2.4 | -3.3 | -4.3 | 13.1
CCCCN(C(=O)c1cccc(-n2cccc2)c1)c1c(N)n(CCCC)c(=O)[nH]c1=O | 8.6 | 0.8 | 43.5* | 3.5 | /
SMILES | ARNT TACC3 PPI | SIRT5 inh | CASP6 VEID inh | NSD2 inh | PfHsp90 yeast 2
O=c1c2ccccc2nc2n1CCC2 | -22.1 | / | / | 3.2 | 18.9
Cc1nn(-c2ccccc2)c(C)c1/C=N/n1c(-c2ccc(Cl)cc2)n[nH]c1=S | -0.8 | 17.5* | 1.5 | -0.3 | -16.2
CN1CCN(C(=O)C[C@@H]2CC[C@H]3[C@@H](COC[C@@H](O)CN3Cc3cccc(Cl)c3)O2)CC1 | -1.1 | -3.8 | -2.0 | / | /
CCCC(=O)Nc1ccc2c(c1)C(=O)N(C)C[C@H](OC)[C@H](C)CN(C(=O)C1CCCC1)[C@@H](C)CO2 | -0.1 | -1.7 | -1.8 | / | /
O=C(CCN1CCCCC1)N[C@H]1CC[C@H](CC(=O)N2CCC(Cc3ccccc3)CC2)O[C@H]1CO | -7.2 | 5.7 | -3.5 | / | /
CC(=O)N(C)C[C@@H]1Oc2cc(C3=CCCC3)ccc2S(=O)(=O)N([C@@H](C)CO)C[C@@H]1C | 2.5 | 1.8 | 0.1 | / | /
COc1ccccc1NC(=O)N1CCCCN2[C@@H](CO)[C@H](c3ccc(C#CC4CCCC4)cc3)[C@@H]2C1 | 32.2 | 16.9* | -1.0 | / | /
CN(C(=O)c1cccc(NC(=O)Cc2ccc(NC(=O)C3CCN(C(=O)C4CCC4)CC3)cc2)c1)C1CC1 | -4.5 | 23.3* | 0.6 | / | -4.3
COC(=O)/C(=C/Nc1ccc(O)cc1)[N+](=O)[O-] | 23.7* | / | / | / | 22.5
Cc1cc(=O)[nH]c2c(N=Nc3ccc(O)cc3)c(N)nn12 | 47.0* | -3.7 | 2.3 | 12.2 | -13.0
Cc1noc(C)c1S(=O)(=O)Nc1ccc2c(c1)C(=O)N([C@@H](C)CO)C[C@@H](C)[C@@H](CN(C)CC1CCCCC1)O2 | 2.2 | -4.2 | -6.2 | / | /
COc1ccc(NC(=S)N2CCC(C(=O)c3ccc(F)cc3)CC2)c(OC)c1 | -4.9 | 25.2* | 10.0 | 0.6 | -20.1
Nn1c(SCc2ccccn2)nncc1=O | 55.6* | 0.1 | -2.5 | / | 11.4
Cc1ccc(-c2ccc(/C=C3\C(=O)ON=C3c3ccccc3)o2)c([N+](=O)[O-])c1 | 18.6 | / | / | 20.0 | 48.9
CCCCC(=O)NC(c1ccc(C(C)C)cc1)c1ccc2cccnc2c1O (centres undefined) | -12.5 | -1.9 | -3.1 | 0.5 | 89.7*
Cc1ccc(C(=O)/C=C/c2cc(C#N)n(C)c2C)cc1 | 1.9 | 21.9* | 0.2 | 3.4 | -14.4
